Laboratory results as given in PubChem BioAssay (NCI).
Compounds without any hit were thinned out: in the full panel of roughly 83,000, 20% have a hit.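 Testing used 96-well plates and a 48-hour single-concentration exposure. Example: -40 means 40% of the starting cells died.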 The source made the active and inactive calls. How the source made its calls: active means growth percent below 10; inactive means the rest.

Columns and labels:
Experiment in all cases: NCI-60 one-dose screen, 48 h (100 = growth as untreated, 0 = no growth, -100 = all killed)
Conditions in all cases: 10 µM unless noted
DU-145 prostate = test system: DU-145 prostate
K-562 leukemia = test system: K-562 leukemia
MALME-3M melanoma = test system: MALME-3M melanoma
MDA-MB-231 breast = test system: MDA-MB-231 breast
RXF 393 renal = test system: RXF 393 renal
SF-268 CNS = test system: SF-268 CNS
SF-295 CNS = test system: SF-295 CNS
SF-539 CNS = test system: SF-539 CNS
UACC-257 melanoma = test system: UACC-257 melanoma
M14 melanoma = test system: M14 melanoma

Measured: growth

CC(=O)Nc1ccc2c(c1)Cc1cc(F)ccc1-2
inactive: DU-145 prostate 96.4% | K-562 leukemia 91.4% | MALME-3M melanoma 104% | MDA-MB-231 breast 101% | RXF 393 renal 117% | SF-268 CNS 80.7% | SF-295 CNS 101% | SF-539 CNS 97% | UACC-257 melanoma 99.7% | M14 melanoma 110%

Cc1cc(O)cc(O)c1N=NC1=NCCS1
inactive: DU-145 prostate 103% | K-562 leukemia 89.7% | MALME-3M melanoma 94.3% | MDA-MB-231 breast 97.1% | RXF 393 renal 123% | SF-268 CNS 94.6% | SF-295 CNS 101% | SF-539 CNS 100% | UACC-257 melanoma 101% | M14 melanoma 98%

Cc1nnc(/N=C2\NC(=O)/C(=C/c3ccc(N(C)C)cc3)S2)s1
inactive: DU-145 prostate 84% | K-562 leukemia 49.7% | MALME-3M melanoma 56.9% | MDA-MB-231 breast 103% | RXF 393 renal 76.9% | SF-268 CNS 73% | SF-295 CNS 47.9% | SF-539 CNS 83.7% | UACC-257 melanoma 83.3% | M14 melanoma 51.1%

Cc1c(Cl)cccc1NC(=O)c1sc2nc3c(cc2c1N)CCCCC3
inactive: DU-145 prostate 15.6% | MALME-3M melanoma 68.9% | MDA-MB-231 breast 48.4% | RXF 393 renal 22.8% | SF-268 CNS 54.2% | SF-295 CNS 32% | SF-539 CNS 13.9% | UACC-257 melanoma 67%
active: K-562 leukemia 8.36% | M14 melanoma 2.84%

COc1ccc2[nH]c(=O)c(/C=C/C(=O)c3ccccc3OC)cc2c1
active: K-562 leukemia 4.24% | MDA-MB-231 breast 0.317% | RXF 393 renal -7.9% | SF-268 CNS 9.36% | SF-295 CNS 8.29% | SF-539 CNS -10%
inactive: DU-145 prostate 10.8% | MALME-3M melanoma 38.6% | UACC-257 melanoma 37.6% | M14 melanoma 13.8%

O=C1Nc2ccc(Cl)cc2/C1=N/c1nc(-c2ccc(Cl)cc2)cs1
active: K-562 leukemia 5.94% | MDA-MB-231 breast -22.8% | RXF 393 renal -19.7% | SF-539 CNS -6.26% | UACC-257 melanoma -2.07% | M14 melanoma 1.32%
inactive: DU-145 prostate 26.2% | MALME-3M melanoma 22.2% | SF-268 CNS 21.6% | SF-295 CNS 14.3%

O=C(NCc1ccccc1)c1ccc2c(c1)NC(=O)[C@@H]1CCCN21
inactive: DU-145 prostate 99.7% | K-562 leukemia 106% | MALME-3M melanoma 92.2% | MDA-MB-231 breast 103% | RXF 393 renal 109% | SF-268 CNS 95.6% | SF-295 CNS 98.7% | SF-539 CNS 105% | UACC-257 melanoma 104% | M14 melanoma 95.8%

O=C(Nc1ccc(S(=O)(=O)NC2CCCCCC2)cc1)C(c1ccccc1)S(=O)(=O)c1ccc(F)cc1 (stereo not given)
active: DU-145 prostate 9.51% | K-562 leukemia 7.42% | MALME-3M melanoma -4.32% | RXF 393 renal -33.6% | SF-295 CNS -13.8% | SF-539 CNS 9.02% | UACC-257 melanoma -24.6% | M14 melanoma 2.29%
inactive: MDA-MB-231 breast 13.8% | SF-268 CNS 24.3%

COc1ccc2nc(-c3ccc(Cl)cc3)cc(C(=O)N3N=C(c4ccc(N)cc4)CC3c3ccccc3)c2c1 (stereo not given)
inactive: DU-145 prostate 55% | K-562 leukemia 17.5% | MALME-3M melanoma 62.5% | MDA-MB-231 breast 83.8% | RXF 393 renal 35.3% | SF-268 CNS 48.3% | SF-295 CNS 24.2% | SF-539 CNS 43.4% | UACC-257 melanoma 67.1% | M14 melanoma 38.9%

NC(=O)c1ccc(C2C3=C(CCCC3=O)OC3=C2C(=O)c2ccccc2C3=O)cc1 (stereo not given)
inactive: DU-145 prostate 12.1% | RXF 393 renal 60% | SF-295 CNS 42.9%
active: K-562 leukemia 5.5% | MALME-3M melanoma -16.3% | MDA-MB-231 breast 5.67% | SF-268 CNS 9.54% | SF-539 CNS 0.536% | UACC-257 melanoma -7.13% | M14 melanoma -0.786%

COc1ccccc1N1CCN(CCCOc2ccc(C(=O)/C=C3/C(=O)Nc4ccccc43)cc2)CC1
inactive: DU-145 prostate 81.8% | K-562 leukemia 17.6% | MALME-3M melanoma 66.5% | MDA-MB-231 breast 57% | RXF 393 renal 72.4% | SF-268 CNS 86.9% | SF-295 CNS 71.1% | SF-539 CNS 81.5% | UACC-257 melanoma 90.2% | M14 melanoma 66%

O=C(Nc1ccc(N=Cc2ccccc2O)cc1)NC1C=c2ccccc2=CC1 (stereo not given)
inactive: DU-145 prostate 102% | K-562 leukemia 87% | MALME-3M melanoma 99.1% | MDA-MB-231 breast 92% | RXF 393 renal 108% | SF-268 CNS 91.9% | SF-295 CNS 102% | SF-539 CNS 100% | UACC-257 melanoma 91.6% | M14 melanoma 110%

O=C(N/N=C/C[C@@H]1[C@@H](/C=C/[C@@H](O)COc2cccc(Cl)c2)[C@H](O)C[C@@H]1O)c1ccncc1
inactive: DU-145 prostate 108% | K-562 leukemia 95.9% | MALME-3M melanoma 98.1% | MDA-MB-231 breast 101% | RXF 393 renal 105% | SF-268 CNS 103% | SF-295 CNS 99.5% | SF-539 CNS 104% | UACC-257 melanoma 77.5% | M14 melanoma 99.6%

C#CCN(CCCOc1ccc(Cl)cc1Cl)CCCSC(=O)CCCCCN1/C(=C\C=C2/CCCC(/C=C/C3=[N+](CCCCCC(=O)[O-])c4ccccc4C3(C)C)=C2Cl)C(C)(C)c2ccccc21
active: K-562 leukemia 0.955% | MALME-3M melanoma -56.2% | MDA-MB-231 breast -6.25% | RXF 393 renal -45.2% | SF-268 CNS 7.44% | SF-539 CNS -50.2%
inactive: DU-145 prostate 47% | SF-295 CNS 53.3% | UACC-257 melanoma 30.8% | M14 melanoma 49.7%

COc1ccc(C(=O)c2cc(F)c(F)c(OC)c2F)cc1OC(=O)CCl
active: M14 melanoma -3.12%
inactive: DU-145 prostate 57.2% | K-562 leukemia 15.7% | MALME-3M melanoma 57% | MDA-MB-231 breast 48.8% | RXF 393 renal 69.7% | SF-268 CNS 58.7% | SF-295 CNS 85.2% | SF-539 CNS 25.6% | UACC-257 melanoma 72%

C[C@H]1[C@H](C)CC[C@]2(C(=O)OCCOCCOCC[P+](c3ccccc3)(c3ccccc3)c3ccccc3)CC[C@]3(C)C(=CC[C@@H]4[C@@]5(C)CC[C@H](OC(=O)C(Cl)Cl)C(C)(C)[C@@H]5CC[C@]43C)[C@H]12
inactive: DU-145 prostate 26% | SF-268 CNS 25.9%
active: K-562 leukemia 0.14% | MALME-3M melanoma -78.5% | MDA-MB-231 breast -0.496% | RXF 393 renal -29.5% | SF-295 CNS -34.8% | SF-539 CNS 9.4% | UACC-257 melanoma -13.6% | M14 melanoma 8.99%

CCCn1cc(/C=N\N=C2\C(=O)Nc3ccc(C)cc32)c2ccccc21
inactive: DU-145 prostate 66.4% | K-562 leukemia 17.6% | MALME-3M melanoma 51.7% | MDA-MB-231 breast 34.4% | RXF 393 renal 11.4% | SF-268 CNS 46.6% | SF-295 CNS 71.1% | SF-539 CNS 33.9% | UACC-257 melanoma 58.8% | M14 melanoma 56.3%

Cc1nccc2c3ccc(OCc4cn(-c5ccc(Cl)cc5)nn4)cc3n(CC(C)C)c12
inactive: DU-145 prostate 54.1% | MDA-MB-231 breast 27.8% | SF-268 CNS 57.3% | SF-295 CNS 15.4% | SF-539 CNS 22.2% | M14 melanoma 23.2%
active: K-562 leukemia 8.22% | MALME-3M melanoma 0.392% | RXF 393 renal 0.754% | UACC-257 melanoma 4.16%

Cc1ccc(C(=O)O)o1
inactive: DU-145 prostate 107% | K-562 leukemia 103% | MALME-3M melanoma 104% | MDA-MB-231 breast 111% | RXF 393 renal 118% | SF-268 CNS 98.1% | SF-295 CNS 99.8% | SF-539 CNS 99.5% | UACC-257 melanoma 103% | M14 melanoma 101%

COc1cc(C2=NN(C(C)=O)C(c3cccc(Nc4ccnc5cc(C(F)(F)F)ccc45)c3)C2)cc(OC)c1OC (stereo not given)
inactive: DU-145 prostate 55% | K-562 leukemia 36.8% | MALME-3M melanoma 78.9% | MDA-MB-231 breast 66.1% | RXF 393 renal 55.3% | SF-268 CNS 52.6% | SF-295 CNS 53.8% | SF-539 CNS 76.6% | UACC-257 melanoma 79% | M14 melanoma 29.7%

CCCCC1=c2c([nH]c3ccc(OC)cc23)=NC2C=CC=NC12 (stereo not given)
inactive: DU-145 prostate 98.8% | K-562 leukemia 72.1% | MALME-3M melanoma 108% | MDA-MB-231 breast 79.9% | RXF 393 renal 92.8% | SF-268 CNS 93.1% | SF-295 CNS 106% | SF-539 CNS 93.7% | UACC-257 melanoma 126% | M14 melanoma 101%

O=C1NC(SCc2ccc(F)cc2)=N/C1=C/c1cccc(OCc2ccc(Cl)cc2)c1
active: SF-295 CNS -33.6%
inactive: DU-145 prostate 80.6% | K-562 leukemia 58.5% | MALME-3M melanoma 88.1% | MDA-MB-231 breast 18.3% | RXF 393 renal 55% | SF-268 CNS 74.3% | SF-539 CNS 14.1% | UACC-257 melanoma 95.8% | M14 melanoma 63.9%

NC(N)=NC(N)=Nc1cc2ccccc2c2ccccc12
inactive: DU-145 prostate 56.3% | MDA-MB-231 breast 15.6% | RXF 393 renal 36.3% | SF-268 CNS 48% | SF-295 CNS 53.3% | SF-539 CNS 59.9% | UACC-257 melanoma 74.4%
active: K-562 leukemia 5.89% | MALME-3M melanoma -8.45% | M14 melanoma -33.4%

N#CC1C(c2ccc(Cl)cc2)=Nc2c(c(-c3ccccc3)nn2-c2ccccc2)C12C(=O)Nc1ccc(Cl)cc12 (stereo not given)
inactive: DU-145 prostate 74% | K-562 leukemia 19.1% | MALME-3M melanoma 70.3% | MDA-MB-231 breast 41.2% | RXF 393 renal 28.3% | SF-268 CNS 39.1% | SF-295 CNS 28.1% | SF-539 CNS 43.8% | UACC-257 melanoma 53.6% | M14 melanoma 34.6%

O=C(Nc1nccs1)c1noc2ccccc12
inactive: DU-145 prostate 107% | K-562 leukemia 87.7% | MALME-3M melanoma 96.8% | MDA-MB-231 breast 91.3% | RXF 393 renal 110% | SF-268 CNS 103% | SF-295 CNS 101% | SF-539 CNS 95.6% | UACC-257 melanoma 90.6% | M14 melanoma 96%

CCOC(=O)/C=C1\SC(=Nc2ccc(C#N)cc2)N(CCN2C(=O)/C(=C/C(=O)OCC)SC2=Nc2ccc(C#N)cc2)C1=O
active: K-562 leukemia 7.43%
inactive: DU-145 prostate 41.7% | MALME-3M melanoma 98.6% | MDA-MB-231 breast 16.3% | RXF 393 renal 49.7% | SF-268 CNS 29.7% | SF-295 CNS 76.8% | SF-539 CNS 41.6% | UACC-257 melanoma 77.3% | M14 melanoma 52.3%

CN1CCN(/C=C2\CC(C(=O)NCc3ccc(Cl)cc3Cl)NC2=O)CC1 (stereo not given)
inactive: DU-145 prostate 108% | K-562 leukemia 95.7% | MALME-3M melanoma 98.6% | MDA-MB-231 breast 104% | RXF 393 renal 103% | SF-268 CNS 97.9% | SF-295 CNS 110% | SF-539 CNS 102% | UACC-257 melanoma 93.2% | M14 melanoma 110%
